For 27 compounds, outcome and AC50 results are on record in PubChem BioAssay (EPA / NIEHS).

The source made the active and inactive calls. The calls were made as follows: active = hit-call score of the fitted dose curve at least 0.9, where 1 is the maximum; inactive = score below 0.9.

Sequence of Cytochrome P450 3A4 (Homo sapiens) (P08684 whole entry, looked up): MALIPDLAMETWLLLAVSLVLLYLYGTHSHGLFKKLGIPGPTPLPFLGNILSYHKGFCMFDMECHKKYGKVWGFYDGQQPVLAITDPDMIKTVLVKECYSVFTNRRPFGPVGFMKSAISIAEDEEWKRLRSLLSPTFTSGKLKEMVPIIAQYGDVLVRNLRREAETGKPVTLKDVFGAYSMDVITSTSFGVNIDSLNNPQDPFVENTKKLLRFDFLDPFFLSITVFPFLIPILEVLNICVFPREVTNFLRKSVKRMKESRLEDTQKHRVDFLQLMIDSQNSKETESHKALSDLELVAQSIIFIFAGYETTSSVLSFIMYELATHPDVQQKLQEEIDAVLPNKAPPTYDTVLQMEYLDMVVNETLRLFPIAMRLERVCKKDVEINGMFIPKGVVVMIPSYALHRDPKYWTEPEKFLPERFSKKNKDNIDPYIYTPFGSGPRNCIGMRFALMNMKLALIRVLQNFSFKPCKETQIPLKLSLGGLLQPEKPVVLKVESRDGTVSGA

Read-out in the first experiment: Cytochrome P450 3A4 (Homo sapiens) (UniProt P08684)
Kind of experiment: LTEA_HepaRG_CYP3A4: Life Technologies and Expression Analysis (LTEA) Assay for CYP3A4 using HepaRG (AID 2283487). Particulars: mRNA level, 48 h; actives raise or lower the signal. An outline of the steps:
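CYP3A4 transcript measured by TaqMan qRT-PCR and normalized to three housekeeping genes after 48 h chemical exposure of human HepaRG cells. Top concentration 100 uM, half-log steps, 0.5% DMSO vehicle; gain or loss fitted against DMSO baseline.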
Take `O=C(O)c1ccccc1`: the result was inactive.
For the compound `CCOC(=O)COc1cc(-n2ncc(C(F)(F)F)c(C)c2=O)c(F)cc1Cl`, the AC50 is 50 µM (active).
Regarding `Cc1nn(C)c(Oc2ccccc2)c1C=NOCc1ccc(C(=O)OC(C)(C)C)cc1`, the AC50 is 1.84 µM (active).
On to `COc1c(Cl)ccc(Cl)c1C(=O)O`, for which the outcome was inactive.
As for `CC(=O)[C@H]1CC[C@H]2[C@@H]3CCC4=CC(=O)CC[C@]4(C)[C@H]3CC[C@]12C`, the concentration at half-maximal activity (AC50) was 36 µM (active).
For `CCC(C)OC(=O)N1CCCCC1CCO` (centres undefined), the concentration at half-maximal activity (AC50) is 50 µM (active).
As to `CCCCCOC(=O)COc1cc(N2C(=O)C3=C(CCCC3)C2=O)c(F)cc1Cl`, the AC50 is 28 µM (active).
The same measure, in the same setting: the value for `S=C([S-])NCCNC(=S)[S-].[Mn+2]` was 3.36 µM (active).
With `CCCCOC(=O)C(C)Oc1ccc(Oc2ccc(C(F)(F)F)cn2)cc1` (centres undefined), the call was inactive.
As to `CC1(C)C(C=C(Cl)Cl)C1C(=O)OCc1cccc(Oc2ccccc2)c1` (centres undefined), the half-maximal activity concentration (AC50) was 22.6 µM (active).
For the compound `COC(=O)c1ccc(I)cc1S(=O)(=O)NC(=O)Nc1nc(C)nc(OC)n1`, the half-maximal activity concentration (AC50) was 29.3 µM (active).
As to `c1ccc(Nc2ccccc2)cc1`, the result was inactive.
Take `CCCCOC(=O)[C@@H](C)Oc1ccc(Oc2ccc(C(F)(F)F)cn2)cc1`: the result was inactive.
For `CCCN(CCC)c1c([N+](=O)[O-])cc(C(F)(F)F)c(N)c1[N+](=O)[O-]`, the concentration at half-maximal activity (AC50) is 7.3 µM (active).
As to `COCCO`, the outcome was inactive.
`CCCN(CCC)C(=O)SCC`: the compound was called inactive.
Consider `CC(C)CCCCCCc1ccc(O)cc1`, for which the AC50 is 50 µM (active).
The same measure, in the same setting: the value for `C[C@]12CC[C@@H]3c4ccc(O)cc4C[C@@H](CCCCCCCCCS(=O)CCCC(F)(F)C(F)(F)F)[C@H]3[C@@H]1CC[C@@H]2O` (some centres undefined) was 31.1 µM (active).

Read-out in the next experiment: DNA damage-inducible transcript 3 (DDIT3), DDIT3 (gene 1649)
As to the kind of experiment: LTEA_HepaRG_DDIT3: Life Technologies and Expression Analysis (LTEA) Assay for DNA damage-inducible transcript 3 (DDIT3) using HepaRG (AID 2283488). Particulars: mRNA level, 48 h; actives raise or lower the signal. An outline of the steps: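 Differentiated human HepaRG cells in serum-free induction medium were exposed in duplicate for 48 h to 8 concentrations (top 100 uM, half-log steps, 0.5% DMSO). DDIT3 mRNA measured by TaqMan qRT-PCR, normalized to ACTB/GAPDH/POLR2A; bidirectional fit versus DMSO.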
Consider `O=C(O)c1ccccc1`, for which the compound was classed as inactive.
Consider `CCOC(=O)COc1cc(-n2ncc(C(F)(F)F)c(C)c2=O)c(F)cc1Cl`, for which the result was inactive.
For `CCOC(=O)c1ccc(O)cc1`, the result was inactive.
For the compound `O=C(Nc1ccc([N+](=O)[O-])cc1Cl)c1cc(Cl)ccc1O`, the AC50 is 3.35 µM (active).
With `Cc1nn(C)c(Oc2ccccc2)c1C=NOCc1ccc(C(=O)OC(C)(C)C)cc1`, the concentration at half-maximal activity (AC50) was 3.27 µM (active).
Consider `CCCCCCC(C)OC(=O)COc1nc(F)c(Cl)c(N)c1Cl` (centres undefined), for which the compound was classed as inactive.
In the case of `CCCCC(CC)COC(=O)c1ccccc1C(=O)O` (centres undefined), the compound was called inactive.
For `COc1c(Cl)ccc(Cl)c1C(=O)O`, the outcome was inactive.
As to `CC(=O)[C@H]1CC[C@H]2[C@@H]3CCC4=CC(=O)CC[C@]4(C)[C@H]3CC[C@]12C`, the AC50 was 27.2 µM (active).
As for `CCC(C)OC(=O)N1CCCCC1CCO` (centres undefined), the outcome was inactive.
For the compound `CC(=O)S[C@@H]1CC2=CC(=O)CC[C@]2(C)[C@H]2CC[C@@]3(C)[C@@H](CC[C@@]34CCC(=O)O4)[C@H]12`, the compound was called inactive.
Still for that read-out and setting: the value for `CCCCCOC(=O)COc1cc(N2C(=O)C3=C(CCCC3)C2=O)c(F)cc1Cl` was “inactive”.
Take `S=C([S-])NCCNC(=S)[S-].[Mn+2]`: the concentration at half-maximal activity (AC50) is 6.1 µM (active).
On to `CCCCOC(=O)C(C)Oc1ccc(Oc2ccc(C(F)(F)F)cn2)cc1` (centres undefined), for which the outcome was inactive.
`CCCCOCCOCCOCc1cc2c(cc1CCC)OCO2`: the result was inactive.
On the same count and under the same terms, under `CC1(C)C(C=C(Cl)Cl)C1C(=O)OCc1cccc(Oc2ccccc2)c1` (centres undefined) stands “inactive”.
`COC(=O)c1ccc(I)cc1S(=O)(=O)NC(=O)Nc1nc(C)nc(OC)n1`: the call was inactive.
As for `c1ccc(Nc2ccccc2)cc1`, the compound was called inactive.
The same measure, in the same setting: under `CCCCOC(=O)[C@@H](C)Oc1ccc(Oc2ccc(C(F)(F)F)cn2)cc1` stands “inactive”; under `CCCN(CCC)c1c([N+](=O)[O-])cc(C(F)(F)F)c(N)c1[N+](=O)[O-]`, “inactive”; under `COCCO`, “inactive”.
Turning to `CCCN(CCC)C(=O)SCC`, the result was inactive.
For the compound `c1ccc2[nH]c(-c3cscn3)nc2c1`, the compound was called inactive.
Take `CC(C)CCCCCCc1ccc(O)cc1`: the compound was called inactive.
As to `C[C@]12CC[C@@H]3c4ccc(O)cc4C[C@@H](CCCCCCCCCS(=O)CCCC(F)(F)C(F)(F)F)[C@H]3[C@@H]1CC[C@@H]2O` (some centres undefined), the AC50 was 9.92 µM (active).
Still for that read-out and setting: the value for `N[C@@H](Cc1cc(I)c(Oc2ccc(O)c(I)c2)c(I)c1)C(=O)O` was 49.7 µM (active).

Read-out in a further experiment: Pro-epidermal growth factor (Homo sapiens) (UniProt P01133)
Kind of experiment: LTEA_HepaRG_EGF: Life Technologies and Expression Analysis (LTEA) Assay for Epidermal growth factor (EGF) using HepaRG (AID 2283489). Particulars: mRNA level, 48 h; actives raise or lower the signal. An outline of the steps:
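Differentiated human HepaRG cells, plated 48 h then switched to serum-free induction medium, were exposed for 48 h to test chemicals (8-point half-log series, top 100 uM, 0.5% DMSO). EGF mRNA was quantified by qRT-PCR, normalized to ACTB, GAPDH, POLR2A.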
On to `O=C(O)c1ccccc1`, for which the result was inactive.
Consider `CCOC(=O)COc1cc(-n2ncc(C(F)(F)F)c(C)c2=O)c(F)cc1Cl`, for which the outcome was inactive.
As to `CCOC(=O)c1ccc(O)cc1`, the outcome was inactive.
Turning to `O=C(Nc1ccc([N+](=O)[O-])cc1Cl)c1cc(Cl)ccc1O`, the concentration at half-maximal activity (AC50) is 12.1 µM (active).
As for `Cc1nn(C)c(Oc2ccccc2)c1C=NOCc1ccc(C(=O)OC(C)(C)C)cc1`, the call was inactive.
On to `CCCCCCC(C)OC(=O)COc1nc(F)c(Cl)c(N)c1Cl` (centres undefined), for which the compound was called inactive.
Same read-out and setting: under `CCCCC(CC)COC(=O)c1ccccc1C(=O)O` (centres undefined) stands “inactive”.
For the compound `CC(=O)[C@H]1CC[C@H]2[C@@H]3CCC4=CC(=O)CC[C@]4(C)[C@H]3CC[C@]12C`, the AC50 was 82 µM (active).
With `CCC(C)OC(=O)N1CCCCC1CCO` (centres undefined), the compound was called inactive.
In the case of `CC(=O)S[C@@H]1CC2=CC(=O)CC[C@]2(C)[C@H]2CC[C@@]3(C)[C@@H](CC[C@@]34CCC(=O)O4)[C@H]12`, the result was inactive.
As for `CCCCCOC(=O)COc1cc(N2C(=O)C3=C(CCCC3)C2=O)c(F)cc1Cl`, the result was inactive.
For the compound `S=C([S-])NCCNC(=S)[S-].[Mn+2]`, the concentration at half-maximal activity (AC50) was 5.3 µM (active).
Take `CCCCOC(=O)C(C)Oc1ccc(Oc2ccc(C(F)(F)F)cn2)cc1` (centres undefined): the outcome was inactive.
`CCCCOCCOCCOCc1cc2c(cc1CCC)OCO2`: the result was inactive.
Regarding `CC1(C)C(C=C(Cl)Cl)C1C(=O)OCc1cccc(Oc2ccccc2)c1` (centres undefined), the outcome was inactive.
Take `COC(=O)c1ccc(I)cc1S(=O)(=O)NC(=O)Nc1nc(C)nc(OC)n1`: the compound was classed as inactive.
Regarding `c1ccc(Nc2ccccc2)cc1`, the compound was classed as inactive.
On the same count and under the same terms, under `CCCCOC(=O)[C@@H](C)Oc1ccc(Oc2ccc(C(F)(F)F)cn2)cc1` stands “inactive”.
`CCCN(CCC)c1c([N+](=O)[O-])cc(C(F)(F)F)c(N)c1[N+](=O)[O-]`: the half-maximal activity concentration (AC50) was 21.2 µM (active).
As to `C[C@]12C[C@H](O)[C@H]3[C@@H](CCC4=CC(=O)CC[C@@]43C)[C@@H]1CC[C@@H]2C(=O)CO`, the compound was classed as inactive.
Consider `CCCN(CCC)C(=O)SCC`, for which the compound was classed as inactive.
Turning to `c1ccc2[nH]c(-c3cscn3)nc2c1`, the compound was classed as inactive.
Still for that read-out and setting: the value for `CC(C)CCCCCCc1ccc(O)cc1` was “inactive”.
On to `C[C@]12CC[C@@H]3c4ccc(O)cc4C[C@@H](CCCCCCCCCS(=O)CCCC(F)(F)C(F)(F)F)[C@H]3[C@@H]1CC[C@@H]2O` (some centres undefined), for which the AC50 is 0.0848 µM (active).
For `N[C@@H](Cc1cc(I)c(Oc2ccc(O)c(I)c2)c(I)c1)C(=O)O`, the result was inactive.
